Consider 40 molecules from PubChem BioAssay (EPA / NIEHS).

Records with an inconclusive call do not appear. Calls of active or inactive are those of the source. Rule for the calls: active = hit-call score of the fitted dose curve at least 0.9, where 1 is the maximum; inconclusive = response in the unintended direction; inactive = score below 0.9.

Chain of human Vitamin D Receptor (VDR), VDR (gene 7421) (P11473 whole entry, looked up): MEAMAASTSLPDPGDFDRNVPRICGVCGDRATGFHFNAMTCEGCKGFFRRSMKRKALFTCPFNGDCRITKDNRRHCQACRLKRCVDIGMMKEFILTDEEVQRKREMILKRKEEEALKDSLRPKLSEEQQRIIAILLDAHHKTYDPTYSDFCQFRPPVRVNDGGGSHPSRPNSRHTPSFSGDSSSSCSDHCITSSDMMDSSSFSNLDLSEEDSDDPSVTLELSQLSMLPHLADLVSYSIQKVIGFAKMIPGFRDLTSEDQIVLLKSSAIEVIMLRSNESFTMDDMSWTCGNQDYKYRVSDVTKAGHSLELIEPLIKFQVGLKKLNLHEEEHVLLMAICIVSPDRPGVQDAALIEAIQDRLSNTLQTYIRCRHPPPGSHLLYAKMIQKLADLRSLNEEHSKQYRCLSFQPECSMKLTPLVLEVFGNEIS

This assay deals with human Vitamin D Receptor (VDR), VDR (gene 7421) (UniProt P11473). The assay can be described thus: ATG_VDR_TRANS: Attagene TRANS-FACTORIAL HepG2 Assay for human Vitamin D Receptor (VDR) (AID 2283022). The protocol:
ATG_TRANS is a cell-based, multiplexed-readout assay that uses HepG2, a human liver cell line, with measurements taken at 24 hours after chemical dosing in a 24-well plate.ATG_VDR_TRANS is one of 30 assay component(s) measured or calculated from the ATG_TRANS assay. It is designed to make measurements of mRNA induction, a form of inducible reporter, as detected with fluorescence intensity signals by Reverse transcription polymerase chain reaction (RT-PCR) and Capillary electrophoresis technology.Data from the assay component ATG_VDR_TRANS was analyzed into 1 assay endpoint. This assay endpoint, ATG_VDR_TRANS, was analyzed in the positive analysis fitting direction relative to DMSO as the negative control and baseline of activity. Using a type of inducible reporter, measures of mRNA for gain-of-signal activity can be used to understand the reporter gene at the transcription factor-level as they relate to the gene VDR. Furthermore, this assay endpoint can be referred to as a primary readout, because this assay has produced multiple assay endpoints where this one serves a reporter gene function. To generalize the intended target to other relatable targets, this assay endpoint is annotated to the nuclear receptor intended target family, where the subfamily is non-steroidal.
Human liver HepG2 cells are transiently transfected with multiple reporter transcription units (MRTUs) in 6-well plates using FuGene 6 reagent (Roche; 3 ml FuGene/1 mg DNA). The MRTU constructs are regulated by a cis-regulating element (promoter). […] A major difference between the CIS and TRANS system is that in CIS activities of endogenous TFs are measured, whereas the TRANS assay evaluates changes in activities of exogenous, chimeric NR-Gal4 proteins. […] At the end of 24 hour incubation, total RNA was isolated using TriZol reagent (Invitrogen). The isolated RNA is then reverse-transcribed using oligo(dT) primer and Mo-MLV reverse transcriptase (Invitrogen) with DNAse I (Ambion) treatment for 30 min. The one-tenth of the produced cDNA was amplified by PCR using Taq DNA polymerase (Invitrogen) and two reporter sequence-specific primers. The PCR products were fluorescently labeled by primer extension with 6-arboxyfluorescein (6-FAM) 5'-labeled reporter sequence-specific primer (2 min at 95 C, 20 s at 68 C and 10 min at 72 C) and these products were digested with 5U of HpaI (New England Biolabs) for 2h at 37 C. The fragments were purified using Qiaquick PCR columns (Qiagen), analyzed on an ABI 3130xL genetic analyzer (Applied Biosystems) with peak positions identified by using a set of X-rhodamine (ROX)-labeled MapMarker1000 molecular weight standards (BioVentures). The raw capillary electrophoresis data was processed using Attagraph software (Attagene).
For the molecule `Cn1c(=O)[nH]c2ncn(C)c2c1=O`, the molecule was called inactive.
Then `FC(F)=C(F)OC(F)(F)C(F)(F)C(F)(F)F`, with “inactive”; and `O=Cc1ccc(CO)o1`, with “inactive”; and `O=C(O)CCCC[C@@H]1SC[C@@H]2NC(=O)N[C@@H]21`, with “inactive”.
Then `Cc1cc(C)c(C)c(C)c1`, with “inactive”; and `O=CN1CCCCC1`, with “inactive”; and `CC(C)c1ccc(C=O)cc1`, with “inactive”.
On to `NC(CO)(CO)CO`, for which the molecule was called inactive.
As to `C=CCOCC(O)CCl` (stereo not given), the molecule was called inactive.
Turning to `Nc1ccc(N=Nc2ccccc2)c(N)n1`, the outcome was inactive.
Take `CC(C)(C)C(=O)C=Cc1ccc(Cl)cc1`: the outcome was inactive.
As for `Cc1ccc2c(c1)C(=O)c1ccccc1C2=O`, the outcome was inactive.
The result for `NC(=O)NNC(N)=O` reads “inactive”; that for `CCc1c(C(=O)O)c(=O)cnn1-c1ccc(Cl)cc1`, “inactive”.
Regarding `CCCCCCCOC(=O)CCC`, the result was inactive.
The result for `COc1ccc([C@@H]2CC(=O)c3c(O)cc(O[C@@H]4O[C@H](CO[C@@H]5O[C@@H](C)[C@H](O)[C@@H](O)[C@H]5O)[C@@H](O)[C@H](O)[C@H]4O)cc3O2)cc1OC` reads “inactive”.
Then `Cc1ccc(N)c([N+](=O)[O-])c1`, with “inactive”.
The result for `O=C(c1ccccc1)c1ccc(O)c(O)c1O` reads “inactive”.
For the molecule `CCOc1ccc(N)c([N+](=O)[O-])c1`, the molecule was classed as inactive.
As for `C=CCCCCCCCCC(=O)OCCCC`, the molecule was classed as inactive.
Then `CCOc1nc(F)cc2nc(S(=O)(=O)Nc3c(Cl)cccc3C(=O)OC)nn12`, with “inactive”; and `COCc1c(C(C)C)nc(C(C)C)c(/C=C/[C@@H](O)C[C@@H](O)CC(=O)O)c1-c1ccc(F)cc1`, with “inactive”; and `CCc1nccnc1C`, with “inactive”.
The result for `Nc1ccc(N)c(Cl)c1` reads “inactive”.
The result for `O=C1CCC(=O)N1Cl` reads “inactive”; that for `c1cc(N(CC2CO2)CC2CO2)ccc1OCC1CO1` (stereo not given), “inactive”.
Take `Cc1cccc(N(C)C(=S)Oc2ccc3ccccc3c2)c1`: the molecule was called inactive.
As for `Cn1c([N+](=O)[O-])cnc1COC(N)=O`, the result was inactive.
Then `CCCC(C)CCC(C)=O` (stereo not given), with “inactive”; and `C=CC(C)(C)C`, with “inactive”; and `C=CC(C)(CCC=C(C)C)OC(=O)CC(C)C` (stereo not given), with “inactive”.
In the case of `C=CC(=O)OCCOC1C2CCC1C1CC=CC12` (stereo not given), the molecule was called inactive.
Consider `CC(C)C1=CC2=CC[C@@H]3[C@](C)(CCC[C@@]3(C)C(=O)O)[C@H]2CC1`, for which the result was inactive.
`C=CCOc1c(Br)cc(Br)cc1Br`: the outcome was inactive.
Then `CCC(=O)Oc1ccc(/C(CC)=C(\CC)c2ccc(OC(=O)CC)cc2)cc1`, with “inactive”; and `CC1=Nc2ccc3ccccc3c2C1(C)C`, with “inactive”.
As for `CC(=O)NS(=O)(=O)c1ccc(N)cc1`, the result was inactive.
Then `Cc1ccc(C2OC[C@@H]3OC(c4ccc(C)cc4)O[C@H]([C@H](O)CO)[C@@H]3O2)cc1` (stereo not given in full), with “inactive”; and `CCOC(=O)Cc1cccc2ccccc12`, with “inactive”.
As for `CCCOC(=O)CCCCC(=O)OCCC`, the molecule was classed as inactive.
